An excerpt weighted towards active compounds, which were near 5.4% of everything screened.
APOBEC3G inh: APOBEC3G DNA deaminase inhibitors, primary screen, biochemical, fluorescence, single-stranded DNA substrate, uHTS; recombinant A3G, ssDNA deamination FAM/TAMRA fluorescence; hit rate 0.28% among 330,000; inhibition, % at 20 µM; DNA dC->dU-editing enzyme APOBEC-3G (Homo sapiens), Q9HC16;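 active = inhibition of at least 40% at 20 µM, with no more than 30% in the related APOBEC3A deaminase screen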;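 also: plate controls were DMSO wells with A3G for no effect and wells lacking A3G enzyme for full effect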
ALR H2O2 inh: inhibitors of human ALR sulfhydryl oxidase, primary screen, biochemical, H2O2 detection, HRP-luminol luminescence, single point | FAD-linked sulfhydryl oxidase ALR (Homo sapiens), P55789 | hit rate 3.8% among 290,000 | purified ALR, DTT oxidation | inhibition, % (no concentration beside the values) | AID 485317, 2010;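 active = mean replicate inhibition above about 79%, with every replicate also reaching it, limit read from the data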
Target sequence (P55789 whole entry, looked up): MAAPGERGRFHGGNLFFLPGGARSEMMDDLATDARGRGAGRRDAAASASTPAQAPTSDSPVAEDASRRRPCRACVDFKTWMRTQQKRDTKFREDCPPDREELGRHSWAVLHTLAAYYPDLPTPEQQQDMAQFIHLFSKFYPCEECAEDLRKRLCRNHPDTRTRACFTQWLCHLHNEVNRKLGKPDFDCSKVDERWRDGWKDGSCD
A3A deaminase: APOBEC3A ssDNA deaminase inhibitors, primary screen, selectivity assay for APOBEC3G inhibitor project, biochemical, FAM/TAMRA oligo cleavage fluorescence; DNA dC->dU-editing enzyme APOBEC-3A (Homo sapiens), P31941; recombinant A3A, FAM/TAMRA ssDNA deamination fluorescence; inhibition, % at 20 µM; hit rate 0.41% among 330,000; AID 493011, 2011;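 active = at least 40% inhibition at 20 µM here, with at most 30% in a related deaminase screen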;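 also: plate controls were A3A with DMSO for no effect and wells lacking A3A enzyme for full effect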
Target sequence (P31941 whole entry, looked up): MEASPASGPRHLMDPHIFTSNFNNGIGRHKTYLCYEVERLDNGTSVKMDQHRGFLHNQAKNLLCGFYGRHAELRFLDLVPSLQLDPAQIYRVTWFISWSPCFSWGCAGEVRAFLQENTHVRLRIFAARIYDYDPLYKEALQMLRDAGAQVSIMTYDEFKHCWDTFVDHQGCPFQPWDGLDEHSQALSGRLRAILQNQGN
PHOSPHO1 inh: PubChem AID 1565. Phosphoethanolamine/phosphocholine phosphatase (Homo sapiens), Q8TCT1. recombinant PHOSPHO1, absorbance phosphatase assay. inhibition, % at 13.3 µM. hit rate 1.1% among 290,000; in the data active = inhibition above about 60%
Target sequence (Q8TCT1 whole entry, looked up): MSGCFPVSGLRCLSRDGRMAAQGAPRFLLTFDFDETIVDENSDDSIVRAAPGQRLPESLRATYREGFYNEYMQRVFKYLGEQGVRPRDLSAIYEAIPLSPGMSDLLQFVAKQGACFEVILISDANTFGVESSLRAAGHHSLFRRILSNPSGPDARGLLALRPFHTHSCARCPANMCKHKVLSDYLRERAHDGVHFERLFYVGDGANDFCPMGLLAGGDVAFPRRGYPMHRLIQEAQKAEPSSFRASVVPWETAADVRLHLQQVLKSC
rCAG binder: binders of r(CAG) RNA repeats, primary screen, biochemical, fluorescence. hit rate 1.3% among 370,000. inhibition, % at 3 µM. r(CAG) RNA repeat, TO-PRO-1 dye displacement fluorescence;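 active = inhibition above the plate cutoff, the mean of all test compounds on that plate plus 3 SD, cut at about 35% in these data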;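 also: 0% = DMSO alone and 100% = 100 µM mitoxantrone as full dye displacement; higher means more dye released from RNA so lower well fluorescence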
aDG glyco act: activators of alpha-DG glycosylation, primary screen, uHTS, Pro5-aDG cells, AlphaScreen; alpha-DG glycosylation AlphaScreen (IIH6); 0% Pro5, 100% B10-LARGE cell signal; activation, % at 10 µM; hit rate 0.22% among 360,000;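 active = activation of at least 8% versus controls, or a plate z-score of at least 8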;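 also: Pro5 are CHO cells carrying HIG-tagged alpha-DG that lacks glycosylation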
rCAG bind conf: small molecules binding CAG repeat RNA – biochemical, fluorescence, confirmation. shares compounds with rCAG binder. r(CAG) RNA repeat, TO-PRO-1 dye displacement fluorescence. inhibition, % at 3 µM. hit rate 70% among 4,300. AID 652065, 2013;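 active = inhibition above a per-plate cutoff, the mean inhibition of sample wells plus 3 SD, cut at about 35% in these data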;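 also: loss of TO-PRO-1 fluorescence as compound displaces dye from 1x1 AA loop RNA; 0% = DMSO only wells and 100% = 100 µM mitoxantrone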
dCAG dye counter: displacement of TO-PRO-1 from CAG DNA duplex, counter-screen for rCAG RNA repeat binder project, biochemical, fluorescence, TO-PRO-1 dye, d(CAG) DNA oligo | shares compounds with rCAG binder | d(CAG) DNA oligo TO-PRO-1 dye displacement | inhibition, % at 3 µM | hit rate 94% among 4,300 | AID 652068, 2013;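 active = inhibition above its plate's cutoff, the mean test-well inhibition plus 3 SD, cut at about 4.8% in these data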;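 also: 0% = DNA dye mix with DMSO and 100% = 100 µM mitoxantrone; hits displace the dye from DNA and so lower well fluorescence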
DNA CAG DR: inhibitors of DNA CAG/GTC TO-PRO-1 complex, dose response, counter-screen for rCAG RNA repeat binder project, biochemical, fluorescence, TO-PRO-1 dye. shares compounds with rCAG binder. DNA CAG/GTC duplex TO-PRO-1 dye displacement fluorescence. IC50, µM. hit rate 20% among 250. AID 686960, 2013; in the data active = IC50 below about 10 µM
Numbers without * were called inactive; i = inactive; nt = no result shown.

SMILES	APOBEC3G inh	ALR H2O2 inh	A3A deaminase	PHOSPHO1 inh	rCAG binder	aDG glyco act	rCAG bind conf	dCAG dye counter	others
O=C(Nc1cccc(C(=O)Nc2ccccc2C(=O)O)c1)c1cccc(Cl)c1	-5	-4	-2	nt	60*	0	55*	18*
COc1cc(NS(=O)(=O)c2ccc(NC(=O)COc3ccc(C)cc3)cc2)nc(OC)n1	0	17	2	11	38*	0	27	10*
COc1ccc(/C=C/C(=O)NC(=S)Nc2ccc(S(=O)(=O)Nc3ccc(OC)nn3)cc2)cc1	0	4	5	-1	70*	0	66*	33*
CCCCCCCCN1C(=O)[C@@H](CC(=O)N2CCOCC2)C[C@@]2(C(=O)OC)C1=C[C@H](C1CCCC1)O[C@@H]2C	nt	nt	nt	nt	6	nt	nt	nt
Cc1cc(NS(=O)(=O)c2ccc(NC(=O)c3cc(-c4ccccc4Cl)nc4ccccc34)cc2)no1	-1	48	1	0	75*	0	72*	39*
COc1ccc2nc(N/C(=N/S(=O)(=O)c3cccs3)c3ccccc3Cl)sc2c1	-16	-1	-4	24	48*	0	41*	13*
CCOC(=O)C1=CCN(S(C)(=O)=O)C1c1ccc(Cl)cc1 (configuration not stated)	nt	nt	nt	nt	2	nt	nt	nt
O=C(COC(=O)c1cc(-c2ccco2)nc2ccccc12)NCc1ccccc1	2	26	2	15	38*	0	10	4
CCn1c(-c2ccc(F)cc2)n[nH]c1=S	34	-1	14	-10	3	0	nt	nt
O=[N+]([O-])c1cc(/C=N/Nc2nc3ccccc3[nH]2)c(O)cc1O	nt	nt	nt	8	36*	nt	29	13*
CSc1nc(=S)c2[nH]c(=S)[nH]c2[nH]1	nt	99*	nt	53	65*	0	68*	30*	DNA CAG DR=9.3*
CCOC(=O)C1CCCN(C(=O)c2cc(-c3ccco3)nc3ccccc23)C1 (configuration not stated)	80	nt	93	nt	39*	0	32	15*
COc1ccc(NC(=O)CSc2nc(O)cc(=O)n2-c2ccc(OC)cc2)cc1	-3	99*	0	40	40*	0	13	4.5*
Cc1ccc(CN2CCCCC(NC(=O)c3ccccc3C)C2=O)cc1 (configuration not stated)	nt	nt	nt	nt	0	nt	nt	nt
CCc1nnc(NS(=O)(=O)c2ccc(NC(=O)c3cc(Cl)ccc3OC)cc2)s1	-10	18	-2	34	75*	0	71*	33*	DNA CAG DR=i
O=C(O)c1ccc(Nc2nc3ccccc3nc2NS(=O)(=O)c2ccc(F)cc2)cc1	1	98*	-6	24	41*	0	53*	21*
CC(/C=C1\SC(=S)N(CCC(=O)Nc2cccc(C(=O)O)c2)C1=O)=C\c1ccccc1	-3	5	1	28	37*	0	88*	62*
O=C(COC(=O)c1ccc(O)cc1O)N=c1sccn1Cc1ccccc1Cl	14	5	13	nt	11	0	nt	nt
O=C(CSc1ncn[nH]1)c1ccc(OC(F)F)cc1	-9	16	-4	48	0	0	nt	nt
CC1(C)Cc2c(c(-c3ccccc3)nc3sc4c(=O)[nH]c(=S)[nH]c4c23)CO1	-1	nt	-1	42	nt	nt	nt	nt
COc1cc(/C=N/N=C2/NC(=O)C(CC(=O)O)S2)ccc1OCc1ccc(Cl)cc1 (configuration not stated)	-1	5	0	-12	54*	0	38*	10*
Cc1ccc(NC(=O)NCc2ccccn2)cc1Cl	-5	5	0	53	-3	0	nt	nt
Cc1ccccc1S(=O)(=O)NC(=O)C1(C)CCN1C(=O)C1(c2ccc(Cl)cc2)CCC1 (configuration not stated)	nt	nt	nt	nt	48*	0	37*	8.8*
CCCOc1ccc(C(=O)Nc2nc(C)c(Cc3ccc4c(c3)OCO4)s2)cc1	-5	7	-1	-7	1	0	nt	nt
Cc1ccc(NC(=O)CSCC(=O)NCc2ccco2)cc1	-10	34	1	nt	1	0	nt	nt
SMILES	APOBEC3G inh	ALR H2O2 inh	A3A deaminase	PHOSPHO1 inh	rCAG binder	aDG glyco act	rCAG bind conf	dCAG dye counter	others
CCCCOCC1CN(CCCC)S(=O)(=O)c2c(Oc3ccc(SC)c(C)c3)cccc2O1 (configuration not stated)	nt	nt	nt	nt	4	nt	nt	nt
Cc1cc(C)n2c(SC/C(O)=C(\C#N)c3nc4ccccc4[nH]3)nnc2n1	26	-33	13	9	37*	0	37*	17*
Oc1ccc(-c2csc(Nc3cccc4ccccc34)n2)cc1O	1	73	-2	14	54*	0	55*	34*
O=C1/C(=C\c2ccco2)NC(=S)N1c1ccccc1	-3	-10	6	20	40*	0	38*	17*
Cc1cc(NS(=O)(=O)c2ccc(NC(=S)NC(=O)c3ccc(Br)cc3)cc2)no1	-1	nt	22	-9	57*	0	47*	16*
O=C(O)CC/C(=N\Nc1ccc(S(=O)(=O)N2CCOCC2)cc1[N+](=O)[O-])c1cccs1	27	17	0	34	56*	0	59*	23*
COC(=O)C[C@H]1CC[C@@H]2[C@@H](COc3ccc(NS(=O)(=O)c4ccccc4Cl)cc3C(=O)N2C)O1	nt	nt	nt	nt	7	nt	nt	nt
O=C(O)c1cc(O)c2c(c1)[C@@H]([C@H]1c3cc(C(=O)O)cc(O)c3C(=O)c3c(O[C@@H]4O[C@H](CO)[C@@H](O)[C@H](O)[C@H]4O)cccc31)c1cccc(OC3O[C@H](CO)[C@@H](O)[C@H](O)[C@H]3O)c1C2=O (some centres not stated)	89	-13	98	nt	100*	0	86*	52*
CCN(C(=O)C1CCCN(c2nnc(-n3cccc3)s2)C1)c1ccccc1C (configuration not stated)	nt	nt	nt	nt	2	nt	nt	nt
COc1ccc(CCNCC(O)COc2cccc(C)c2)cc1OC (configuration not stated)	nt	nt	nt	nt	1	nt	nt	nt
Cc1cc2c(c(=O)o1)[C@@]1(C(=O)N(C)c3ccccc31)C1=C(CCCC1=O)O2	nt	nt	nt	nt	3	nt	nt	nt
